# Reference: the supplement of paper PMC8728848
# The full list was thinned out, with the strongest signals kept by preference.
# Experiments:
# Test in all cases: glycan array binding signal (z-score within array); higher = stronger binding
# Conditions in all cases: glycan notation: IUPAC condensed, linker removed
# [1] = target: Fuc(a1-2)Gal
# Procedure, shortened: (§1)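 Glycan array data were curated from 3228 arrays in the Consortium for Functional Glycomics database and kept only where the protein sequence was available. Glycan names were converted to IUPAC-condensed notation, and columns mapping to the same glycan were averaged. The binding signal is a within-array Z-score, averaged across arrays of the same protein sequence at different concentrations or buffers and across linkers. Negative Z-scores can be read as non-binding.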
# [2] = target: Fuc(a1-2)Gal(b1-3)[Fuc(a1-4)]GlcNAc(b1-2)Man(a1-3)[Fuc(a1-2)Gal(b1-3)[Fuc(a1-4)]GlcNAc(b1-2)Man(a1-6)]Man(b1-4)GlcNAc(b1-4)GlcNAc
# Procedure, shortened: as §1
# [3] = target: Fuc(a1-2)Gal(b1-3)[Fuc(a1-4)]GlcNAc(b1-3)[Gal(b1-4)GlcNAc(b1-6)]Gal(b1-4)Glc
# Procedure, shortened: as §1
# [4] = target: Fuc(a1-2)Gal(b1-4)[Fuc(a1-3)]GlcNAc(b1-2)[Fuc(a1-2)Gal(b1-4)[Fuc(a1-3)]GlcNAc(b1-4)]Man(a1-3)[Fuc(a1-2)Gal(b1-4)[Fuc(a1-3)]GlcNAc(b1-2)Man(a1-6)]Man(b1-4)GlcNAc(b1-4)GlcNAc
# Procedure, shortened: as §1
# [5] = target: Fuc(a1-2)Gal(b1-4)[Fuc(a1-3)]GlcNAc(b1-3)GalNAc
# Procedure, shortened: as §1
# [6] = target: Fuc(a1-2)Gal6S(b1-4)Glc6S
# Procedure, shortened: as §1
# [7] = target: Fuc(a1-3)GlcNAc
# Procedure, shortened: as §1
# [8] = target: Fuc(a1-3)[Gal(b1-4)]GlcNAc
# Procedure, shortened: as §1
# [9] = target: Fuc(a1-3)[Gal(b1-4)]GlcNAc(b1-6)GalNAc
# Procedure, shortened: as §1
# [10] = target: Fuc(a1-3)[Gal(b1-4)]GlcNAc(b1-6)[Gal(b1-3)GlcNAc(b1-3)]Gal(b1-4)Glc
# Procedure, shortened: as §1
# [11] = target: Gal(a1-3)Gal(b1-4)GlcNAc
# Procedure, shortened: as §1
# [12] = target: Gal(b1-3)GalNAc(a1-3)[Fuc(a1-2)]Gal(b1-4)GlcNAc
# Procedure, shortened: as §1
# [13] = target: Gal(b1-3)GlcNAc(b1-3)Gal(b1-4)Glc
# Procedure, shortened: as §1
# [14] = target: Gal(b1-3)[Neu5Ac(a2-6)]GalNAc
# Procedure, shortened: as §1
# [15] = target: Gal(b1-4)Glc6S
# Procedure, shortened: as §1
# [16] = target: Gal(b1-4)GlcNAc
# Procedure, shortened: as §1
# [17] = target: Gal(b1-4)GlcNAc(b1-2)Man
# Procedure, shortened: as §1
# [18] = target: Gal(b1-4)GlcNAc(b1-3)Gal(b1-4)[Fuc(a1-3)GlcNAc(b1-6)]Gal(b1-4)Glc
# Procedure, shortened: as §1
# [19] = target: Gal3S(b1-4)Glc6S
# Procedure, shortened: as §1
# [20] = target: Gal3S6S(b1-4)GlcNAc
# Procedure, shortened: as §1
# [21] = target: Gal4S6S(b1-4)GlcNAc
# Procedure, shortened: as §1
# [22] = target: GalNAc(b1-3)Gal
# Procedure, shortened: as §1
# [23] = target: GalNAc(b1-4)GlcNAc(b1-2)Man(a1-3)[GalNAc(b1-4)GlcNAc(b1-2)Man(a1-6)]Man(b1-4)GlcNAc(b1-4)GlcNAc
# Procedure, shortened: as §1
# [24] = target: GlcNAc(a1-4)Gal(b1-4)GlcNAc(b1-3)Gal(b1-4)[Fuc(a1-3)]GlcNAc(b1-3)Gal(b1-4)[Fuc(a1-3)]GlcNAc
# Procedure, shortened: as §1
# [25] = target: GlcNAc(a1-6)Gal(b1-4)GlcNAc
# Procedure, shortened: as §1
# [26] = target: GlcNAc(b1-2)[GlcNAc(b1-6)]Man(a1-6)[GlcNAc(b1-2)Man(a1-3)]Man(b1-4)GlcNAc(b1-4)GlcNAc
# Procedure, shortened: as §1
# [27] = target: Man(b1-4)GlcNAc
# Procedure, shortened: as §1
# [28] = target: Neu5Ac(a2-3)Gal(b1-3)[Fuc(a1-4)]GlcNAc(b1-3)Gal(b1-3)[Fuc(a1-4)]GlcNAc
# Procedure, shortened: as §1
# [29] = target: Neu5Ac(a2-3)Gal(b1-4)GlcNAc(b1-3)Gal(b1-4)GlcNAc
# Procedure, shortened: as §1
# [30] = target: Neu5Ac(a2-3)Gal(b1-4)GlcNAc(b1-3)Gal(b1-4)[Fuc(a1-3)]GlcNAc
# Procedure, shortened: as §1
# [31] = target: GlcA(b1-6)Gal
# Procedure, shortened: as §1
# [32] = target: GlcNAc(a1-3)Gal(b1-4)GlcNAc
# Procedure, shortened: as §1
# [33] = target: GlcNAc(b1-2)Gal(b1-3)GalNAc
# Procedure, shortened: as §1
# [34] = target: GlcNAc(b1-2)[GlcNAc(b1-6)]Man(a1-6)[GlcNAc(b1-2)Man(a1-3)][GlcNAc(b1-4)]Man(b1-4)GlcNAc(b1-4)GlcNAc
# Procedure, shortened: as §1
# [35] = target: Man(a1-2)Man(a1-2)Man(a1-3)Man
# Procedure, shortened: as §1
# [36] = target: Man(a1-2)Man(a1-6)[Man(a1-3)]Man(a1-6)[Man(a1-2)Man(a1-2)Man(a1-3)]Man
# Procedure, shortened: as §1
# [37] = target: Man(a1-3)[Man(a1-6)]Man(a1-6)[Man(a1-3)]Man
# Procedure, shortened: as §1
# [38] = target: Man(a1-6)Man
# Procedure, shortened: as §1
# [39] = target: Neu5Ac(a2-6)Gal(b1-4)GlcNAc(b1-2)Man(a1-3)[GlcNAc(b1-2)Man(a1-6)]Man(b1-4)GlcNAc(b1-4)GlcNAc
# Procedure, shortened: as §1
# [40] = target: Neu5Ac(a2-6)Gal(b1-4)GlcNAc(b1-2)Man(a1-6)[Gal(b1-4)GlcNAc(b1-2)Man(a1-3)]Man(b1-4)GlcNAc(b1-4)GlcNAc
# Procedure, shortened: as §1
# [41] = target: Neu5Ac(a2-6)Gal(b1-4)GlcNAc(b1-2)Man(a1-6)[GlcNAc(b1-2)Man(a1-3)]Man(b1-4)GlcNAc(b1-4)GlcNAc
# Procedure, shortened: as §1
# [42] = target: Neu5Ac(a2-6)Gal(b1-4)GlcNAc(b1-3)Gal(b1-4)[Fuc(a1-3)]GlcNAc(b1-3)Gal(b1-4)[Fuc(a1-3)]GlcNAc
# Procedure, shortened: as §1
# [43] = target: Neu5Ac(a2-6)GalNAc
# Procedure, shortened: as §1
# [44] = target: Neu5Ac(a2-6)GlcNAc(b1-4)GlcNAc(b1-4)GlcNAc
# Procedure, shortened: as §1
# [45] = target: Neu5Ac(a2-8)Neu5Ac(a2-8)Neu5Ac(a2-3)[GalNAc(b1-4)]Gal(b1-4)Glc
# Procedure, shortened: as §1
binder,measurement,setting,value
"Protectin (Homo sapiens), P13987 (protein) MGIQGGSVLFGLLLVLAVFCHSGHSLQCYNCPNPTADCKTAVNCSSDFDACLITKAGLQVYNKCWKFEHCNFNDVTTRLRENELTYYCCKKDLCNFNEQLENGGTSLSEKTVLLLVTPFLAAAWSLHP",glycan array binding signal (z-score),[1],-0.701
same,glycan array binding signal (z-score),[2],3.68
same,glycan array binding signal (z-score),[3],-0.784
same,glycan array binding signal (z-score),[4],2.73
same,glycan array binding signal (z-score),[5],3.6
same,glycan array binding signal (z-score),[6],-0.108
same,glycan array binding signal (z-score),[7],-0.062
same,glycan array binding signal (z-score),[8],0.55
same,glycan array binding signal (z-score),[9],2.63
same,glycan array binding signal (z-score),[10],-0.354
same,glycan array binding signal (z-score),[11],1.53
same,glycan array binding signal (z-score),[12],-0.989
same,glycan array binding signal (z-score),[13],2.77
same,glycan array binding signal (z-score),[14],0.383
same,glycan array binding signal (z-score),[15],0.209
same,glycan array binding signal (z-score),[16],0.172
same,glycan array binding signal (z-score),[17],0.267
same,glycan array binding signal (z-score),[18],-0.518
same,glycan array binding signal (z-score),[19],-0.411
same,glycan array binding signal (z-score),[20],-0.261
same,glycan array binding signal (z-score),[21],0.014
same,glycan array binding signal (z-score),[22],-1.36
same,glycan array binding signal (z-score),[23],2.58
same,glycan array binding signal (z-score),[24],6.43
same,glycan array binding signal (z-score),[25],-0.166
same,glycan array binding signal (z-score),[26],-0.347
same,glycan array binding signal (z-score),[27],-0.439
same,glycan array binding signal (z-score),[28],3.13
same,glycan array binding signal (z-score),[29],0.462
same,glycan array binding signal (z-score),[30],0.647
CALR truncated at D342 (Homo sapiens) (protein) EPAVYFKEQFLDGDGWTSRWIESKHKSDFGKFVLSSGKFYGDEEKDKGLQTSQDARFYALSASFEPFSNKGQTLVVQFTVKHEQNIDCGGGYVKLFPNSLDQTDMHGDSEYNIMFGPDICGPGTKKVHVIFNYKGKNVLINKDIRCKDDEFTHLYTLIVRPDNTYEVKIDNSQVESGSLEDDWDFLPPKKIKDPDASKPEDWDERAKIDDPTDSKPEDWDKPEHIPDPDAKKPEDWDEEMDGEWEPPVIQNPEYKGEWKPRQIDNPDYKGTWIHPEIDNPEYSPDPSIYAYDNFGVLGLDLWQVKSGTIFDNFLITNDEAYAEEFGNETWGVTKAAEKQMKD,glycan array binding signal (z-score),[31],1.96
same,glycan array binding signal (z-score),[32],-0.73
same,glycan array binding signal (z-score),[24],2.68
same,glycan array binding signal (z-score),[33],-0.975
same,glycan array binding signal (z-score),[34],-0.104
same,glycan array binding signal (z-score),[35],-0.176
same,glycan array binding signal (z-score),[36],3.6
same,glycan array binding signal (z-score),[37],-0.102
same,glycan array binding signal (z-score),[38],0.051
same,glycan array binding signal (z-score),[39],-0.321
same,glycan array binding signal (z-score),[40],3.22
same,glycan array binding signal (z-score),[41],-1.48
same,glycan array binding signal (z-score),[42],0.139
same,glycan array binding signal (z-score),[43],-0.893
same,glycan array binding signal (z-score),[44],0.867
same,glycan array binding signal (z-score),[45],-0.341
